Reference: PubChem BioAssay (NCI)
Compounds without any hit were thinned out: in the full panel of roughly 79,000, 15% have a hit. Activity calls are given as the source filed them. No stated cut-off is given here; in the data, active means growth inhibition above about 70%; inactive means the rest.

Legend:
[1] = NCI Yeast Anticancer Drug Screen. Data for the rad52 strain (AID 147);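 further: 0% = growth of vehicle-treated control cultures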; conditions: S. cerevisiae rad52 mutant growth inhibition, hits give high values
In short: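 Screen used a yeast mutant impaired in DNA repair. After compound exposure, growth was measured. Values reflect inhibition compared with vehicle-treated cells.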

[2] = NCI Yeast Anticancer Drug Screen. Data for the wt1 strain (AID 149);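 further: 0% = growth of vehicle-treated wt1 cultures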; conditions: S. cerevisiae wt1 strain (SPY 50644) growth inhibition, hits give high values
In short: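 Growth inhibition read against vehicle controls after compound exposure of the wt1 yeast strain.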

[3] = NCI Yeast Anticancer Drug Screen. Data for the rad50EPP+ strain (AID 151);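 further: 0% = growth of vehicle-treated control cultures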; conditions: S. cerevisiae rad50 mutant strain, hits give high values
In short: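 Exposing the rad50EPP+ strain to each compound, growth was compared with vehicle-only cultures to give inhibition.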

[4] = NCI Yeast Anticancer Drug Screen. Data for the rad50 strain (AID 155);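 further: 0% = growth of vehicle-only cultures of the same strain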; conditions: S. cerevisiae rad50 strain growth inhibition, hits give high values
In short: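 Readout: growth inhibition relative to vehicle-treated cultures. Compound exposure was carried out in a genetically defined yeast strain deficient in DNA damage repair.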

[5] = NCI Yeast Anticancer Drug Screen. Data for the mec2-1 strain (AID 157); conditions: S. cerevisiae mec2-1 strain, hits give high values
In short: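 Readout is yeast growth inhibition, normalised to vehicle-treated controls, in the mec2-1 strain exposed to compound.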

[6] = NCI Yeast Anticancer Drug Screen. Data for the rad14 strain (AID 159);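 further: 0% = growth of vehicle-treated control cultures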; conditions: S. cerevisiae rad14 strain growth inhibition, hits give high values
In short: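 Growth inhibition vs vehicle controls; genetically altered yeast strain (DNA damage repair defect) treated with test compounds.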

[7] = NCI Yeast Anticancer Drug Screen. Data for the sgs1 mgt1 strain (AID 161);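 further: 0% = growth of cultures given vehicle only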; conditions: S. cerevisiae sgs1 mgt1 strain, hits give high values
In short: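 This yeast growth screen uses a strain with defined DNA-repair lesions; compound-treated growth is compared with vehicle-treated growth.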

[8] = NCI Yeast Anticancer Drug Screen. Data for the CLN2oe strain (AID 163);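 further: 0% = growth of vehicle-only control cultures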; conditions: S. cerevisiae CLN2oe strain, hits give high values
In short: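 Values reflect how much compound exposure reduced yeast growth, referenced to vehicle-exposed cells. Assay organism is a strain with a defined genetic change affecting cell-cycle control.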

[9] = NCI Yeast Anticancer Drug Screen. Data for the cln2 rad14 strain (AID 165);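 further: 0% = growth equal to vehicle treated cultures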; conditions: S. cerevisiae cln2 rad14 strain, hits give high values
In short: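 Relative to vehicle controls, growth inhibition of compound-treated cln2 rad14 yeast was recorded.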

[10] = NCI Yeast Anticancer Drug Screen. Data for the bub3 strain (AID 167); conditions: S. cerevisiae bub3 mutant strain, hits give high values
In short: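 Readout: yeast growth inhibition, expressed relative to vehicle-only wells. The test organism is a mutant strain from a panel with lesions in DNA repair or checkpoint genes.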

[11] = NCI Yeast Anticancer Drug Screen. Data for the wt2 strain (AID 169);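 further: 0% = growth of vehicle-treated yeast cultures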; conditions: S. cerevisiae wt2 strain growth inhibition, hits give high values
In short: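 Values express reduction in yeast growth under compound treatment, referenced to vehicle-treated cells.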

[12] = NCI Yeast Anticancer Drug Screen. Data for the mlh1 strain (AID 171);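 further: 0% = growth of vehicle-treated control cultures of the same strain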; conditions: S. cerevisiae mlh1 strain growth inhibition, hits give high values
In short: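 Steps: expose the defined-mutant yeast strain to compound; expose a parallel culture to vehicle; measure growth; express compound effect as inhibition relative to the vehicle culture.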

[13] = NCI Yeast Anticancer Drug Screen. Data for the sgs1 strain (AID 173);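 further: 0% = growth of vehicle-only control cultures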; conditions: S. cerevisiae sgs1 mutant, hits give high values
In short: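 Treat defined-mutant yeast with compound; measure growth; calculate inhibition relative to vehicle-treated cells.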

[14] = NCI Yeast Anticancer Drug Screen. Data for the mlh1 rad18 strain (AID 175); conditions: S. cerevisiae mlh1 rad18 strain growth inhibition, hits give high values
In short: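 Test agents were incubated with a yeast strain of defined genotype (DNA damage repair defect). Inhibition of growth was derived by comparison with vehicle-exposed cultures.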

[15] = NCI Yeast Anticancer Drug Screen. Data for the rad18 strain (AID 177); conditions: S. cerevisiae rad18 mutant growth inhibition, hits give high values
In short: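 A genetically defined yeast mutant impaired in DNA damage repair was treated with test compounds, then its growth was measured against cultures receiving vehicle alone.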

[16] = at 5.0 µM (retest, dose inferred, filed as 0.5)
[17] = at 50.0 µM (retest, dose inferred, filed as 5.0)

Measured: growth inhibition

O=C(/C=C\c1ccc([N+](=O)[O-])o1)Nc1ccc(Cl)cc1
inactive: [1]; at 1.2 µM 69% | [2]; at 1.2 µM 6% | [2]; at 3.7 µM 50% | [3]; at 1.2 µM 52% | [3]; at 3.7 µM 69% | [4]; at 1.2 µM 38% | [4]; [16] 24% | [4]; [17] 54% | [5]; at 1.2 µM 4% | [5]; at 3.7 µM 19% | [5]; [16] 23% | [5]; at 11.0 µM 63% | [5]; [17] 55% | [5]; at 50.0 µM 27.5% | [6]; at 1.2 µM 21% | [7]; [16] 63% | [8]; at 1.2 µM -4% | [8]; at 3.7 µM 30% | [8]; at 100.0 µM 61% | [9]; [16] 14% | [9]; [17] 31% | [9]; at 50.0 µM 35.1% | [10]; at 1.2 µM 0% | [10]; at 3.7 µM 24% | [10]; [16] 6% | [10]; [17] 42% | [10]; at 50.0 µM 10.4% | [11]; at 1.2 µM 28% | [12]; at 1.2 µM 1% | [12]; at 3.7 µM 46%
active: [1]; at 3.7 µM 96% | [1]; at 11.0 µM 98% | [1]; at 33.0 µM 98% | [1]; at 100.0 µM 97% | [2]; at 11.0 µM 97% | [2]; at 33.0 µM 98% | [2]; at 100.0 µM 98% | [3]; at 11.0 µM 83% | [3]; at 33.0 µM 91% | [3]; at 100.0 µM 84% | [4]; at 3.7 µM 82% | [4]; at 11.0 µM 97% | [4]; at 33.0 µM 97% | [4]; at 50.0 µM 90.1% | [4]; at 100.0 µM 96% | [5]; at 33.0 µM 91% | [5]; at 100.0 µM 95% | [6]; at 3.7 µM 70% | [6]; at 11.0 µM 91% | [6]; at 33.0 µM 94% | [6]; at 100.0 µM 96% | [7]; [17] 84% | [7]; at 50.0 µM 90% | [8]; at 11.0 µM 73% | [8]; at 33.0 µM 76% | [10]; at 11.0 µM 82% | [10]; at 33.0 µM 78% | [10]; at 100.0 µM 96% | [11]; at 3.7 µM 87% | [11]; at 11.0 µM 99% | [11]; at 33.0 µM 99% | [11]; at 100.0 µM 98% | [12]; at 11.0 µM 94% | [12]; at 33.0 µM 93% | [12]; at 100.0 µM 97% | [13]; at 1.2 µM 81% | [13]; at 3.7 µM 94% | [13]; at 11.0 µM 98% | [13]; at 33.0 µM 98% | [13]; at 100.0 µM 95% | [14]; [16] 88% | [14]; [17] 86% | [14]; at 50.0 µM 92.8% | [15]; at 1.2 µM 95% | [15]; at 3.7 µM 97% | [15]; at 11.0 µM 97% | [15]; at 33.0 µM 97% | [15]; at 100.0 µM 93%

[N-]=[N+]=NC(c1ccccc1)(c1ccccc1)c1ccccc1
inactive: [1]; at 1.2 µM 8% | [1]; at 3.7 µM 6% | [1]; at 11.0 µM 9% | [1]; at 33.0 µM 29% | [2]; at 1.2 µM 15% | [2]; at 3.7 µM 12% | [2]; at 11.0 µM -6% | [2]; at 33.0 µM 32% | [3]; at 1.2 µM 9% | [3]; at 3.7 µM 15% | [3]; at 11.0 µM 11% | [3]; at 33.0 µM 21% | [3]; at 100.0 µM 28% | [4]; at 1.2 µM 14% | [4]; at 3.7 µM 22% | [4]; at 11.0 µM 6% | [4]; at 33.0 µM 40% | [5]; at 1.2 µM 12% | [5]; at 3.7 µM 11% | [5]; at 11.0 µM 13% | [5]; at 33.0 µM 32% | [6]; at 1.2 µM -9% | [6]; at 3.7 µM 1% | [6]; at 11.0 µM -4% | [6]; at 33.0 µM 24% | [7]; [16] -4% | [8]; at 1.2 µM 29% | [8]; at 3.7 µM 23% | [8]; at 11.0 µM 20% | [8]; at 33.0 µM 26% | [9]; [16] 17% | [10]; at 1.2 µM 3% | [10]; at 3.7 µM -17% | [10]; [16] 12% | [10]; at 11.0 µM -16% | [10]; at 33.0 µM 27% | [11]; at 1.2 µM -14% | [11]; at 3.7 µM -9% | [11]; at 11.0 µM -11% | [11]; at 33.0 µM 16% | [12]; at 1.2 µM 6% | [12]; at 3.7 µM 10% | [12]; at 11.0 µM 13% | [12]; at 33.0 µM 42% | [13]; at 1.2 µM 0% | [13]; at 3.7 µM -15% | [13]; at 11.0 µM -8% | [13]; at 33.0 µM 66% | [15]; at 1.2 µM 10% | [15]; at 3.7 µM 6% | [15]; at 11.0 µM 14% | [15]; at 33.0 µM 37%
active: [1]; at 100.0 µM 94% | [2]; at 100.0 µM 88% | [4]; [16] 100% | [4]; [17] 98% | [4]; at 50.0 µM 85% | [4]; at 100.0 µM 92% | [5]; [16] 99% | [5]; [17] 98% | [5]; at 50.0 µM 80.8% | [5]; at 100.0 µM 95% | [6]; at 100.0 µM 94% | [7]; [17] 84% | [7]; at 50.0 µM 87.7% | [8]; at 100.0 µM 78% | [9]; [17] 89% | [9]; at 50.0 µM 80.5% | [10]; [17] 79% | [10]; at 50.0 µM 87.8% | [10]; at 100.0 µM 86% | [11]; at 100.0 µM 89% | [12]; at 100.0 µM 91% | [13]; at 100.0 µM 87% | [14]; [16] 100% | [14]; [17] 99% | [14]; at 50.0 µM 84.1% | [15]; at 100.0 µM 87%
